Structures can show the parent of a compound that is named as a salt. ± gives the standard deviation.

The experiment concerns THP-1. In words: THP-1 cell loss relative to DMSO control; higher = more host cell loss (toxicity); extreme values may be limits of the assay. The note with it: 10 µM; 4 days; infection: M. tuberculosis H37Rv. How it is done: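 OICR kinase inhibitor library screened in duplicate at 10 uM against M. tuberculosis-infected THP-1 macrophages, 4 days at 37 C. THP-1 cell loss (cytotoxicity or loss of adherence) was quantified from Hoechst-stained nuclei counts by high-content imaging and normalised to the 1% DMSO control; 100 = complete loss of host cells.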
Regarding `N#C/C(=C\c1ccc(O)c(O)c1)C(=O)Nc1ccccc1`, the THP-1 cell loss amounted to 9.72 ± 2.5%. Under `C/C(=N\N=C(N)N)c1ccc(NC(=O)Nc2ccc(/C(C)=N/N=C(N)N)cc2)cc1` stands 3.54 ± 5%. The value for `Cc1cnc(Nc2ccc(OCCN3CCCC3)cc2)nc1Nc1cccc(S(=O)(=O)NC(C)(C)C)c1` was 100%; that for `O=C1Cc2c([nH]c3ccc([N+](=O)[O-])cc23)-c2ccccc2N1` [Alsterpaullone] was 100%; that for `Nc1ncnc2c1c(I)cn2[C@@H]1O[C@H](CO)[C@@H](O)[C@H]1O` [5-Iodotubercidin] was 100%. The value for `CCN(CC)CCNC(=O)c1ccc2nc(-c3ccccc3)c(-c3ccc(CN4CCC(n5c(=O)[nH]c6ccccc65)CC4)cc3)nc2c1` [Merck-22-6] was 100%; that for `CN1CC[C@H](c2c(O)cc(O)c3c(=O)cc(-c4ccccc4Cl)oc23)[C@H](O)C1` [Alvocidib] was 100%; that for `Cc1ccc(NC(=O)c2ccc(CN3CCN(C)CC3)cc2)cc1Nc1nccc(-c2cccnc2)n1` [Imatinib Mesylate] was 9.14 ± 13%. On to `CC(C)[C@H](CO)Nc1nc(Nc2ccc(C(=O)O)c(Cl)c2)c2ncn(C(C)C)c2n1` [Purvalanol B], for which the THP-1 cell loss was 1.78 ± 2.5%. Under `COc1ccc(Cl)cc1NC(=O)Nc1cc(C)nc2ccccc12` stands 9.3 ± 13%; under `COc1ccc(-c2ccc3ncc4c(c3c2)n(-c2ccc(N3CCNCC3)c(C(F)(F)F)c2)c(=O)n4C)cn1`, 100%. Under `CO[C@@H](C(=O)N1Cc2[nH]nc(NC(=O)c3ccc(N4CCN(C)CC4)cc3)c2C1)c1ccccc1` stands 19.1 ± 3.7%; under `CC(=O)Nc1ccc([C@H](C)C(=O)Nc2ncc(C(C)C)s2)cc1`, 100%. The value for `CN1CCN(c2ccc3nc(-c4c(N)c5c(F)cccc5[nH]c4=O)[nH]c3c2)CC1` [Dovitinib] was 100%; that for `CC(C)(C)n1nc(-c2cccc3ccccc23)c2c(N)ncnc21` [1-Naphthyl PP1] was 13.6 ± 19%.

On to `COc1cc(Nc2ncc(F)c(Nc3ccc4c(n3)NC(=O)C(C)(C)O4)n2)cc(OC)c1OC`, for which the THP-1 cell loss came to 63.4 ± 52%. `COc1cc(OC2CCN(C)CC2)ccc1Nc1ncc2c(n1)n(C1CCCC1)c(=O)n2C` had a THP-1 cell loss of 87.6 ± 18%. Under `NC(=O)c1sc2c([N+](=O)[O-])cc(C(F)(F)F)cc2[n+]1[O-]` [Cyclapolin 9] stands 35.6 ± 12%; under `CCN(CCO)CCCOc1ccc2c(Nc3cc(CC(=O)Nc4cccc(F)c4)[nH]n3)ncnc2c1`, 7.76 ± 6.5%. The value for `C[C@@H]1CCN(C(=O)CC#N)C[C@@H]1N(C)c1ncnc2[nH]ccc12` was 9.64 ± 8.9%; that for `NC(=O)Nc1cc(-c2cccc(F)c2)sc1C(=O)N[C@H]1CCCNC1` was 84.2 ± 22%; that for `O=C(NCCCNc1nc(Nc2cccc(NC(=O)N3CCCC3)c2)ncc1I)c1cccs1` was 100%. Take `CC[C@@H]1C(=O)N(C)c2cnc(Nc3ccc(C(=O)N[C@H]4CC[C@H](N5CCN(CC6CC6)CC5)CC4)cc3OC)nc2N1C(C)C`: the THP-1 cell loss turned out to be 100%. For `COc1cc2nccc(Oc3ccc(NC(=O)Nc4ccc(F)cc4F)c(F)c3)c2cc1OC`, the THP-1 cell loss amounted to 8.51 ± 5.2%.

Molecule `COC(=O)c1ccc2c(c1)NC(=O)/C2=C(\Nc1ccc(N(C)C(=O)CN2CCN(C)CC2)cc1)c1ccccc1` gave a THP-1 cell loss of 10.48 ± 0.013%.

Regarding `Cc1ccc(NC(=O)c2cccc(C(C)(C)C#N)c2)cc1Nc1ccc2ncn(C)c(=O)c2c1`, the THP-1 cell loss turned out to be 100%.

For the molecule `CS(=O)(=O)CCNCc1nc(-c2ccc3ncnc(Nc4ccc(OCc5cccc(F)c5)c(Cl)c4)c3c2)cs1`, the THP-1 cell loss was 37.5 ± 15%. Under `CN(C)CC(C)(C)CNc1nn2c(-c3ccccc3)nnc2cc1C1CCC1` stands 18.4 ± 1.3%. The value for `CC(C)(C)c1cnc(CSc2cnc(NC(=O)C3CCNCC3)s2)o1` was 100%; that for `CCN(CC)CCCCN1c2ccccc2Oc2ccc(Cl)cc21` [10-DEBC hydrochloride] was 29.4 ± 13%; that for `Cc1ccc(Nc2nccc(N(C)c3ccc4c(C)n(C)nc4c3)n2)cc1S(N)(=O)=O` [Pazopanib hydrochloride] was 100%. With `O=C(CO)N1CCC(c2n[nH]c(-c3ccc(Cl)cc3)c2-c2ccncn2)CC1`, the THP-1 cell loss was 11.1 ± 0.43%. Under `COC(=O)Nc1ccc(-c2nc(N3CCOCC3)c3cnn(C4CCN(C(=O)OC)CC4)c3n2)cc1` stands 35.6 ± 0.38%; under `CC(C)(C)c1cc(NC(=O)Nc2ccc(-c3cn4c(n3)sc3cc(OCCN5CCOCC5)ccc34)cc2)no1`, 82.1 ± 1.3%. For the molecule `N#Cc1c(-c2ccccc2)cc(-c2cc(Br)ccc2O)[nH]c1=O`, the THP-1 cell loss was found to be 8.6 ± 8.9%.

The values above are taken from the supplement of paper PMC7530171.
